Results from PubChem BioAssay.

Target: Tumor necrosis factor receptor superfamily member 10B (Homo sapiens) (UniProt O14763)
Assay: caspase-8 TRAIL sensitization, hit retest, confirmation, cell-based, NB7+caspase-8, with/without TRAIL, luminescence panel (AID 651596)
Settings: NB7 neuroblastoma + caspase-8, TRAIL sensitization, luminescence viability, with TRAIL, mean of runs, at 10 µM, stronger effect = higher value; in the data active = activity above about 50%; inactive = the rest

Tumor necrosis factor receptor superfamily member 10B (Homo sapiens), sequence (O14763 whole entry, looked up): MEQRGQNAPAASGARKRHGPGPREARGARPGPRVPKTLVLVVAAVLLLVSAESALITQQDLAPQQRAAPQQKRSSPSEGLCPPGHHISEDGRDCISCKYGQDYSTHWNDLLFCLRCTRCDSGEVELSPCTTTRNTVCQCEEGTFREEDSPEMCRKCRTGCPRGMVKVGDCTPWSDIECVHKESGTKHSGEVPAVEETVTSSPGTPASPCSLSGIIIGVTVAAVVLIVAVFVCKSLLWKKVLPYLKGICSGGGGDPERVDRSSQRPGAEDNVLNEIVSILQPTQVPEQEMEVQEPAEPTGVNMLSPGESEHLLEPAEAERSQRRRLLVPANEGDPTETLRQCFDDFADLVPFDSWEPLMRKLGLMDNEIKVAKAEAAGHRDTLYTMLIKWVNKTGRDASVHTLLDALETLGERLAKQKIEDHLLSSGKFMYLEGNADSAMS

Row | Structure (SMILES) | activity
1 | O=C(/C=C/c1ccc2c(c1)OCO2)Nc1cccnc1 | 71.1%
2 | CN(NC(=O)c1cccc(Cl)c1)c1nc(-c2ccccc2)nnc1C(F)(F)F | 75.1%
3 | CC(C)c1ccc2c(c1)CC[C@H]1[C@](C)(CN)CCC[C@]21C | 33.8%
4 | CC(=O)c1ccc(NC(=O)Nc2ccccc2)cc1 | 65.2%
5 | Nc1ccc(-c2nc3ncccc3o2)c(Cl)c1 | 43.9%
6 | O=C(CCl)N1CCN(S(=O)(=O)c2ccc3c(c2)CCC3)CC1 | 97.7%
7 | Nc1c(C(=O)Nc2nc3ccccc3s2)sc2nc(-c3cccs3)ccc12 | 97.8%
8 | CC(C)(C)c1ccc(C(=O)Nc2cnccn2)cc1 | 78.5%
9 | Cn1c2ccccc2c(=O)c2ccc(C#CC3(O)CCCCC3)cc21 | 91.3%
10 | Cc1ccc(-c2ccccc2NC(=O)CCl)o1 | 47.4%
11 | Cc1ccc(NC2=Nc3ccccc3CS2)cc1 | 57.4%
12 | Cc1cc(=O)[nH]c2nnc(-c3ccc(Cl)cc3)n12 | 82.2%
13 | CC(=O)n1cc(N(C(=O)CCl)c2ccc(Cl)cc2)c2ccccc21 | 98.5%
14 | CCOC(=O)N1CCN(C(=O)CSCC(=O)Nc2nc(-c3ccc(-c4ccccc4)cc3)cs2)CC1 | 66.9%
15 | O=C(Nc1c(Cl)cc2c(c1Cl)Cc1cc([N+](=O)[O-])ccc1-2)C(Cl)Cl | 89.3%
16 | Cc1ccc(/C=C/C2=NN(C)C(=O)CC2)cc1 | 46.6%
17 | CCCc1cc(=O)[nH]c(SCC(=O)Nc2cc(S(=O)(=O)N3CCCCC3)ccc2C)n1 | 3.67%
18 | Cc1cc(C(=O)COC(=O)c2n[nH]c3ccccc23)c(C)n1C | 62.2%
19 | COc1ccc(C(=O)/C=C/Nc2cccc(O)c2)cc1 | 75.9%
20 | Cc1cccc(NC(=O)c2cc3ccccc3c(=O)o2)n1 | 60.3%

Row | Structure (SMILES) | activity
21 | O=C1C(=Cc2ccc(Cl)cc2)CCc2ccccc21 | 85.8%
22 | COC(=O)c1ccc2nc(-c3cccc(N)c3)cn2c1 | 74.5%
23 | Cc1cccc(NC(=O)c2cnc3ccccn3c2=O)c1 | 69%
24 | Cc1cc(-c2ccccc2)nc(N/N=C/c2ccccc2)n1 | 61.6%
25 | Cc1cc(C)cc(C(=O)Nc2nc3ccccc3[nH]2)c1 | 78.7%
26 | O=C(NC(=S)Nc1ccccn1)c1ccc(-c2ccccc2)cc1 | 76.3%
27 | CN(C(=O)c1ccc(NC(=O)Cc2cccc(NC(=O)C3CCCN(S(=O)(=O)c4cccc([N+](=O)[O-])c4)C3)c2)cc1)C1CC1 (stereo not given) | 56.3%
28 | O=C(/C=C/c1ccccc1Cl)Nc1cccc(O)c1 | 61.3%
29 | COc1ccc(-c2cc3nc(C)cc(N)n3n2)cc1 | 90.2%
30 | CCN(CC)S(=O)(=O)c1cccc(NC(=O)Nc2cccc(C(F)(F)F)c2)c1 | 78.2%
31 | O=C(NNC(=O)c1cc(OCC(F)(F)F)ccc1OCC(F)(F)F)c1cccc(C(F)(F)F)c1 | 50.6%
32 | CC(C)CC(=O)Nc1nc2c(c(=O)[nH]1)CCCC2 | 69.3%
33 | Cc1occc1C(=O)O/N=C(\N)c1ccccc1 | 89.7%
34 | CC(C)(C)c1ccc(/C=N/NC(=O)c2ccccn2)cc1 | 83.5%
35 | Cc1nn(-c2ccccc2)c(Cl)c1CN(C(=O)CCl)c1ccc(Cl)cc1 | 99.3%
36 | C#CC(=O)N(c1ccc(OC)c(OC)c1)C(C(=O)NC1CCCC1)c1cccs1 (stereo not given) | 99.3%
37 | Cc1ccc(C(=O)N/C(=C\c2ccc(-c3ccccc3[N+](=O)[O-])o2)C(=O)NCCCN(C)C)cc1 | 18.7%
38 | O=C(Cn1c2ccccc2c(=O)c2ccccc21)N/N=C/c1cc([N+](=O)[O-])ccc1N1CCCCCC1 | 49.8%
39 | COc1ccccc1C/C(N)=N/OC(=O)c1cccc([N+](=O)[O-])c1 | 89.8%
40 | CC1(C(=O)N/N=C/c2c(F)c(F)c(F)c(F)c2F)CC1(Cl)Cl (stereo not given) | 91.5%
